In the library only some 1.6% were active in any assay of this set; here they are far more common.
STAT1 inh: reduces IFN-gamma driven STAT1 reporter signal | NIH 3T3 STAT1-luciferase reporter, luminescence | inhibition, % at 5.5 µM | hit rate 0.35% among 200,000 | AID 920;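 active = inhibition above a set limit, the mean inhibition across all tested compounds plus 3 SD, cut at about 34% in these data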
Platelet DG rel: platelet dense granule release activity; hit rate 0.22% among 300,000; inhibition, %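 (compounds screened at 7.5 µM in platelet-rich plasma)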; human platelet-rich plasma, SFLLRN dense granule ATP release, luminescence;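 active = mean replicate score, as percent of positive control, at or above 50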
PPC-1+TRAIL kill: PPC-1 cancer cell killing with TRAIL present | PPC-1 cells + TRAIL, ATPLite viability luminescence | cell killing (% activity), % at 4 µM or 5 µM | hit rate 0.41% among 220,000 | AID 1443;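 active = cell killing above 50% in the first pass at 4 µM, then a duplicate retest at 5 µM averaging 50% or more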
C8 TRAIL sens: caspase-8 TRAIL sensitization; NB7+C8 cells + TRAIL, ATPlite viability luminescence; inhibition (viability loss, TRAIL sensitization), % at 10 µM; hit rate 1% among 360,000; AID 624354;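 active = compounds causing at least 50% loss of cell viability in the single-dose screen, relative to plate controls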
STAT3 inh-1: inhibitors of IL-6 induced STAT3 signaling; U3A cells, IL-6 STAT3-luciferase reporter, luminescence; host cell line lacks STAT1; inhibition, % at 5.5 µM; hit rate 0.89% among 190,000; AID 862;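 active = inhibition above the mean inhibition across all screened compounds plus 3 SD, cut at about 44% in these data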
STAT3 inh-2: confirmation of STAT3 signaling inhibitors; inhibition, % at 5.7 µM; U3A cells, IL-6 STAT3 luciferase reporter, luminescence; cell line lacks STAT1; shares compounds with STAT3 inh-1; hit rate 45% among 1,200;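 active = inhibition above the hit cutoff computed for the primary STAT3 screen, cut at about 44% in these data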
NFkB inh STAT3ct: inhibits NF-kappaB, counter-screen to STAT3 inhibitors | shares compounds with STAT3 inh-1 | HEK293T NF-kB luciferase reporter, TNF-alpha induced | inhibition, % at 5.7 µM | hit rate 36% among 1,200;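 active = inhibition above the mean of solvent-only control wells plus 3 SD, cutoff set per campaign, cut at about 13% in these data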
STAT1 inh 2: counter-screen for STAT3 inhibitors: STAT1 inhibition; shares compounds with STAT3 inh-1; NIH 3T3 STAT1-luciferase reporter, IFN-gamma induced, luminescence; inhibition, % at 5.7 µM; hit rate 27% among 1,200; AID 1317;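 active = inhibition above the mean plus 3 SD of solvent-only control wells, limit set per screening run, cut at about 16% in these data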
PPC-1 tox: kills PPC-1 cells; cytotoxicity, % at 5 µM; PPC-1 viability, ATPlite luminescence, overnight; hit rate 50% among 1,200; shares compounds with PPC-1+TRAIL kill;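 active = reconfirmed compounds whose average cytotoxicity reaches 50% or more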
Hits are given with their value; - = inactive; . = not tested or not shown.

SMILES	STAT1 inh	Platelet DG rel	PPC-1+TRAIL kill	C8 TRAIL sens	STAT3 inh-1	STAT3 inh-2	NFkB inh STAT3ct	STAT1 inh 2	PPC-1 tox
COCCNC(=O)C1(C)CCCN(Cc2cc(C(F)(F)F)ccc2Cl)C1 (centres undefined)	.	.	.	-	.	.	.	.	.
COc1cccc(NC(=O)Nc2nccc(C)n2)c1	-	-	55.5	66.7	70.7	-	-	-	61.7
Cc1ccnc(NC(=O)/C=C/c2ccccc2Cl)c1	-	-	-	54.9	54.6	-	-	-	-
O=C(CN1CCCc2ccccc21)N/N=C/c1c(O)ccc2ccccc12	-	-	-	-	-	.	.	.	.
COc1cccc(/C=N/Nc2nccnc2Cl)c1O	-	84.2	-	71.9	82.9	-	24.2	-	-
NS(=O)(=O)c1ccc(NC(=O)CSc2nnc(-c3ccc(O)cc3)o2)cc1	.	-	.	-	.	.	.	.	.
COc1ccc(O)c(C(=O)CC(=O)c2ccc(F)cc2)c1	-	-	79.5	80.1	77.3	-	-	-	75.4
Cc1nc2nc(C)c(C)nc2nc1C	.	.	.	-	.	.	.	.	.
Cc1ccc(Cc2c(-c3ccc(F)cc3)nc3cc(C)ccn23)cc1	.	.	.	-	.	.	.	.	.
COc1cc2ccccc2cc1C(=O)Nc1cccnc1	-	-	-	-	-	.	.	.	-
CCCCN1C(=O)/C(=C2\SC(N3CCCCC3)=NC2=O)c2ccccc21	-	-	-	-	-	.	.	.	-
Cc1csc(N/N=C/c2ccccn2)n1	-	-	-	72.5	53.1	-	-	-	-
COc1ccc(-c2nc3ccccc3[nH]2)cc1	-	-	78.0	78.9	59.7	-	-	-	76.8
Cc1ccc(-n2c(-c3ccccc3)c[n+]3c2CCc2ccccc2-3)c(C)c1	-	.	-	-	66.0	60.3	-	25.2	-
Cc1cc(/C=N/NC(=O)c2cccs2)c(C)n1-c1ccccc1	-	-	68.7	61.4	67.6	-	27.4	-	67.8
c1ccc(-n2nnc3c(N4CCOCC4)ncnc32)cc1	-	-	-	65.8	81.1	-	-	-	-
O/N=C\c1cnc(N2CCN(c3ccccc3)CC2)s1	.	-	.	-	.	.	.	.	.
CCOC1=C2[C@H](c3ccccc3)N(S(=O)(=O)c3ccc(C)cc3)[C@H](C(C)C)[C@H]2n2c(=O)n(-c3ccccc3)c(=O)n2C1	.	.	.	-	.	.	.	.	.
COc1ccc(/C=N/Nc2nncc3ccccc23)cc1	-	68.3	94.6	91.2	64.2	70.6	51.1	33.0	94.8
Cc1ccc(S(=O)(=O)N2C[C@H]3C(=O)C[C@@H](c4ccccc4)N(S(=O)(=O)c4ccc(C)cc4)[C@H]3C[C@H]2c2ccc(Cl)cc2)cc1	.	.	.	-	.	.	.	.	.
Clc1ccc(-c2nc(-c3ccccn3)no2)cc1Cl	-	-	66.0	78.3	70.8	-	13.6	-	63.7
O=c1cc(-c2ccccc2)oc2ccc(Br)cc12	.	.	.	-	.	.	.	.	.
O=C(Nc1ccc2c(c1)OCO2)N1CCN(Cc2ccco2)CC1	-	-	76.3	72.7	44.7	-	-	-	73.8
Cc1cc(N2CCCC2)nc2ccccc12	-	-	-	-	-	.	.	.	.
Cc1cccc(S(=O)(=O)NC(=O)C2(C)CCN2C(=O)c2sccc2C)c1 (centres undefined)	.	.	.	-	.	.	.	.	.
SMILES	STAT1 inh	Platelet DG rel	PPC-1+TRAIL kill	C8 TRAIL sens	STAT3 inh-1	STAT3 inh-2	NFkB inh STAT3ct	STAT1 inh 2	PPC-1 tox
COc1ccc(-c2nsc3c(N4CCCCC4)ncnc23)cc1	-	-	78.6	84.9	101.9	75.5	59.7	-	77.9
CCOC(=O)C1(C)CCCN(C(=O)c2cccnc2)C1 (centres undefined)	.	.	.	-	.	.	.	.	.
Cc1ccc(N2C(=O)c3ccccc3C2O)nc1 (centres undefined)	-	77.6	53.5	.	73.6	43.8	-	-	54.1
CC(C)N1CCC1(C)C(=O)Nc1cc(-c2ccccc2)nn1C (centres undefined)	.	.	.	-	.	.	.	.	.
Cc1cnc(NC(=O)c2sc3ccccc3c2Cl)s1	-	-	70.0	81.7	63.9	-	24.2	-	67.6
O=C(/C=C/c1ccc(Cl)cc1Cl)Nc1cccc(S(=O)(=O)NC2=NCCC2)c1	-	-	87.0	90.5	52.4	-	-	-	87.9
C/C(=N\NC(=O)c1ccccc1O)c1cccs1	-	-	58.3	69.6	60.7	-	-	-	54.0
COc1cccc(-c2nc3ccccc3s2)c1O	-	-	61.3	73.4	43.9	-	-	-	64.2
O=C(Nc1ccc2ccccc2c1)C(c1ccc(C(F)(F)F)cc1)n1c(=O)c(-c2cc3ccccc3[nH]2)nc2ccccc21 (centres undefined)	.	.	.	-	.	.	.	.	.
CC[n+]1c(/C=C2\Sc3ccccc3N2C)ccc2cccc(C)c21	-	-	-	-	84.5	80.2	31.1	-	-
Cc1c(C(=O)NCc2ccccc2)sc(=O)n1Cc1ccccc1F	.	.	.	-	.	.	.	.	.
COc1ccc(-c2nc3ccccc3s2)cc1O	-	.	82.7	82.5	92.3	53.4	-	-	83.6
O=C(CSc1nnc(NC(=O)c2ccco2)s1)Nc1ccccc1F	-	-	-	-	-	.	.	.	.
O=C(COC(=O)c1c[nH]c(=O)[nH]c1=O)Nc1ccccc1F	-	-	-	-	-	.	.	.	.
N=c1cc(C2(O)CCCCC2)n2c(nc3ccccc32)s1	-	-	75.0	84.3	61.3	-	-	-	78.5
COc1ccc(Nc2cccccc2=O)cc1	-	-	-	-	-	.	.	.	.
COc1cccc(N2CCN(C(=O)c3ccc(CSc4nc5ccncc5[nH]4)cc3)CC2)c1	-	-	-	-	-	.	.	.	.
CC(C)c1ccc(NC(=O)Nc2nc(C(N)c3ccccc3Cl)cs2)cc1 (centres undefined)	.	.	.	-	.	.	.	.	.
NC(=O)N/N=C/c1ccc(-c2cccc(C(F)(F)F)c2)o1	-	-	-	-	-	.	.	.	.
COc1cccc(NC(=O)Nc2ccc3c(c2)nc(C)n3C)c1	-	-	74.8	81.8	53.7	-	-	-	71.6
CCCCCc1ccc(OCCCC[n+]2cccc(C)c2)c(CCCCC)c1	-	-	-	-	58.0	48.4	-	26.3	-
O=C(Nc1ccc2c(c1)nc1n2CCSC1)c1ccco1	-	-	59.5	72.0	63.2	-	-	-	58.5
COc1ccc(Cl)cc1-c1nc(SCC(=O)N(C)CCC#N)n[nH]1	-	-	-	-	-	.	.	.	-
COc1c(Cl)cnn(-c2ccc(C)cc2)c1=O	-	-	-	-	-	.	.	.	.
C/C(=N/NC(=O)c1cc(C2CC2)[nH]n1)c1cccs1	-	-	60.0	67.0	76.3	51.8	19.1	-	-
COc1ccc(/C=N\n2nnc3ccccc32)cc1	-	-	-	55.3	92.7	62.3	32.4	-	-
Oc1ccc(N=Nc2ccc3c(c2)OCO3)c2ccccc12	.	-	-	.	.	.	.	.	-
CC(C)c1ccc(NC(=O)c2csnn2)cc1	-	-	-	-	45.0	-	-	-	-
COc1ccccc1N1CCN(C2C(=O)Nc3ccccc3-n3nnnc32)CC1 (centres undefined)	.	.	.	-	.	.	.	.	.
